Compound activity: PubChem BioAssay, National Center for Advancing Translational Sciences (NCATS)
Vaccinia Venus = vaccinia inhibition (Venus reporter); Vaccinia virus Venus reporter expression, fluorescence; Potency, µM (titrated, usually from 36.5 µM), most hits filed as inhibitors; 330,000 compounds, 0.46% hits; calls by dose curve; tested in A549 cells; also: nearly all actives have a fitted effect of over 30% in size
AmpC detergent = blocks E. coli AmpC beta-lactamase in detergent assay | P00811 | AmpC hydrolysis of nitrocefin, absorbance 480 nm, 0.01% Triton | Potency, µM (series often up to 114 µM), hits mostly inhibitors | 370,000 compounds, 0.041% hits | AID 485294; also: nearly all actives have a fitted effect of over 25% in size
Target sequence (P00811 whole entry, looked up): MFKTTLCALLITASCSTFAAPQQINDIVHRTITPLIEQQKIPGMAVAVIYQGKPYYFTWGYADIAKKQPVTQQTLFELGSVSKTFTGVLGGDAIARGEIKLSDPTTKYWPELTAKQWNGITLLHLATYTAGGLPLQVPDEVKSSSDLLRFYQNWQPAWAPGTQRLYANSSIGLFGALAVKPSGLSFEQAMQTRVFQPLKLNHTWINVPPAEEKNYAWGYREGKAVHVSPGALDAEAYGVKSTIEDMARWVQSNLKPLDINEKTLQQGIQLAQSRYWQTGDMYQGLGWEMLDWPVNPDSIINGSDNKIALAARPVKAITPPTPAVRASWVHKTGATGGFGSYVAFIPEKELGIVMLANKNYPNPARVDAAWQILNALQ
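20 mM phosphate pH 7.0 + 0.01% (detergent screen) or 0.0001% Triton X-100; 5.3 nM AmpC reagent; cpd preinc 15 min RT; nitrocefin (800 uM stock) to start; A480 q20 s × 4 min; Activity was normalised to no-enzyme and no-compound control wells.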
SARS PLP yeast = SARS-CoV PLP inhibition in yeast. S. cerevisiae expressing SARS-CoV PLpro, growth rescue. Potency, µM (top dose mostly 32.9 µM), most hits filed as activators. 330,000 compounds, 0.19% hits; calls by dose curve; also: nearly all actives have a fitted effect of over 55% in size
Vaccinia mCherry = vaccinia inhibition (mCherry reporter); Vaccinia virus mCherry reporter infection, fluorescence; 310,000 compounds, 0.63% hits; Potency, µM (titrated, usually from 36.5 µM), actives largely listed as inhibitors; calls by dose curve; tested in A549 cells; also: nearly all actives have a fitted effect of over 35% in size
AmpC no deterg = AmpC beta-lactamase inhibition without detergent; P00811; AmpC nitrocefin hydrolysis, absorbance 480 nm, 0.0001% Triton; Potency, µM (doses to about 57.1 µM), actives largely listed as inhibitors; 330,000 compounds, 0.52% hits; AID 485341; also: nearly all actives have a fitted effect of over 20% in size
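20 mM phosphate pH 7.0 + 0.01% (detergent screen) or 0.0001% Triton X-100; 5.3 nM AmpC reagent; cpd preinc 15 min RT; nitrocefin (800 uM stock) to start; A480 q20 s × 4 min; Activity was normalised to no-enzyme and no-compound control wells.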
Each line names hits and unclear results; the compound was inactive in the other large screens. In the library only some 1.3% were active in any assay of this set; here they are far more common. Unless noted, calls follow the shape of the dose curve; as a rule, active = well fitted curve in the direction sought with a large enough effect; inconclusive = small, poorly fitted or top-dose-only effect, or another doubt; inactive = no such curve, though single readings can be large; an effect the other way counts as inactive or inconclusive.

O=C(N/N=C(\c1ccccc1)c1cccnc1)c1cccc(F)c1	Vaccinia Venus inconclusive, Vaccinia mCherry 3.2µM
NS(=O)(=O)c1ccc(N/N=C/c2ccc(O)c(O)c2O)c([N+](=O)[O-])c1	Vaccinia mCherry inconclusive, AmpC no deterg 7.1µM
COc1ccc2c(c1)c(=O)c(C(=O)c1ccc(C)cc1)cn2CC(=O)Nc1ccc(F)cc1	Vaccinia Venus inconclusive, AmpC detergent inconclusive, Vaccinia mCherry inconclusive, AmpC no deterg 18µM
C#CCOCCOCCOCCNc1nc(N2CCN(C(=O)CCCCCCCCCCNC(=O)[C@H](CO)n3cc(CCCSC)nn3)CC2)nc(N2CCN(C(=O)CCCCCCCCCCNC(=O)[C@H](CCCN=C(N)N)n3cc(C[C@@H](C)CC)nn3)CC2)n1	Vaccinia Venus 11µM
CCC(=O)NCCCCCCNC(=O)CC	AmpC detergent inconclusive
CCC(CO)Oc1cc(NCc2ccc(C(C)(C)C)cc2)c2ncn(C(C)C)c2c1 (configuration not stated)	Vaccinia Venus inconclusive, Vaccinia mCherry 13µM (no result: AmpC detergent)
Cc1cc(OCCn2cc(/C(N)=N/O)c3ccccc32)ccc1Cl	Vaccinia Venus inconclusive, AmpC detergent inconclusive, Vaccinia mCherry inconclusive, AmpC no deterg 16µM
CC(C)n1cnc2c(NCc3ccccc3)cc(N[C@H](C)CO)cc21	Vaccinia Venus 14µM, Vaccinia mCherry inconclusive (no result: AmpC detergent)
Cc1nc(CSc2nsc(/C=C/N(C)C)c2C#N)cs1	AmpC no deterg 20µM
CCOc1ccc(/C=N/NC(=O)c2[nH]ncc2Br)c(O)c1	Vaccinia Venus inconclusive, Vaccinia mCherry 1.3µM
N=C1/C(=C/c2ccc(-c3cccc(C(=O)O)c3)o2)C(=O)N=C2SC=C(c3ccccc3)N12	AmpC detergent 50µM (no result: Vaccinia Venus, Vaccinia mCherry)
CC1CCN(S(=O)(=O)c2cnc(Cl)c(Br)c2)CC1	none
C[C@@H]1[C@@H](Sc2ccccc2)CC(=O)O[C@@H]1c1ccc(-c2ccccc2)cc1	Vaccinia Venus 2.5µM, Vaccinia mCherry inconclusive (no result: AmpC detergent, SARS PLP yeast, AmpC no deterg)
Cc1ccc(CSc2nnc3c(n2)OC2(Nc4ccccc4-3)C(=O)Nc3ccc(F)cc32)cc1 (configuration not stated)	AmpC no deterg inconclusive
CCc1cc(=O)oc2cc(C)c(CN3CCCC3)c(O)c12	AmpC detergent inconclusive, AmpC no deterg 11µM (no result: Vaccinia Venus, Vaccinia mCherry)
Cc1ccc(-n2cc(CN3CCC(CO)(Cc4cccc(C(F)(F)F)c4)CC3)cn2)cc1	Vaccinia Venus 11µM, Vaccinia mCherry inconclusive
NC(=O)C1CCN(CC(=O)c2c[nH]c3ccc(F)cc23)CC1	AmpC no deterg 0.14µM
COc1ccc2[nH]c3c(C)c4ccncc4c(C)c3c2c1	Vaccinia Venus 10µM, Vaccinia mCherry 7.1µM
O=c1[nH]c(=O)n([C@@H]2O[C@H](CO)[C@@H](O)[C@H]2O)cc1F	Vaccinia Venus inconclusive, Vaccinia mCherry 1.1µM (no result: AmpC detergent, SARS PLP yeast, AmpC no deterg)
NCCCNc1nc(N)c([N+](=O)[O-])c(NC2CCCCC2)n1	Vaccinia Venus 3.2µM, Vaccinia mCherry inconclusive
COc1cc(CN2CCC3(CCC(CNC(=O)c4ccccc4)O3)CC2)cc(OC)c1 (configuration not stated)	none (no result: AmpC detergent, SARS PLP yeast, AmpC no deterg)
Cc1ccccc1Nc1nn2c(=O)c3ccc(C(=O)NCC(C)c4ccccc4)cc3nc2s1 (configuration not stated)	none (no result: SARS PLP yeast, AmpC no deterg)
O=c1[nH]c(=S)ccn1C1OC(CO)C(O)C1O (configuration not stated)	none (no result: AmpC detergent, SARS PLP yeast, AmpC no deterg)
CCOc1ccccc1NC(=O)N1CCc2cc(S(=O)(=O)N3CCC(C)CC3)ccc21	none (no result: SARS PLP yeast, AmpC no deterg)
CCOC(=O)N1CCN(C(=O)c2ccc3nc(N4CCCCC4)sc3c2)CC1	none (no result: Vaccinia mCherry)
CCn1nc(C)c(CN2CCC3(CCC(CNC(=O)c4ccccc4)O3)CC2)c1C (configuration not stated)	none (no result: AmpC detergent, SARS PLP yeast, AmpC no deterg)
FC(F)(F)C1=Nc2cccc3cccc(c23)N1	AmpC detergent inconclusive, AmpC no deterg 8.9µM
COc1cccc(C2CC(c3ccc(Br)cc3)=NN2C(=O)c2ccncc2)c1OC (configuration not stated)	Vaccinia Venus inconclusive, Vaccinia mCherry 14µM
Cc1cc(C)c2c(NC(=S)NC(=O)c3ccccc3)nn(C)c2n1	AmpC detergent inconclusive
